# From PubChem BioAssay
# 697 NFkB inh: lowers PMA/ionomycin-induced NF-kB signal in 697 B cells; 697 B-cell NF-kB luciferase reporter, 16 h; inhibition, % at 4 µM; hit rate 0.33% among 330,000; AID 435022; in the data active = inhibition above about 35%
# aSyn UTR inh: MLPCN primary screen, SNCA 5' untranslated region | alpha-synuclein 5'UTR reporter, inhibitor activity | inhibition, % (tested at 7.5 µM) | hit rate 0.82% among 300,000; in the data active = inhibition above about 60%; inconclusive = no clear call, values can overlap the other calls;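 note: H4 neuroglioblastoma cells stably carrying SNCA 5'UTR luciferase fusion; 0% = DMSO wells and 100% = positive control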
# Mdm2-MdmX inh: disrupts the human Mdm2-MdmX interaction; SaOS-2 split-luciferase Mdm2/MdmX complementation, luminescence; inhibition, % at 8 µM; hit rate 3% among 330,000; AID 485346;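 active = inhibition of at least 50% at 8 µM in the primary screen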
# Target sequence (O15151 whole entry, looked up): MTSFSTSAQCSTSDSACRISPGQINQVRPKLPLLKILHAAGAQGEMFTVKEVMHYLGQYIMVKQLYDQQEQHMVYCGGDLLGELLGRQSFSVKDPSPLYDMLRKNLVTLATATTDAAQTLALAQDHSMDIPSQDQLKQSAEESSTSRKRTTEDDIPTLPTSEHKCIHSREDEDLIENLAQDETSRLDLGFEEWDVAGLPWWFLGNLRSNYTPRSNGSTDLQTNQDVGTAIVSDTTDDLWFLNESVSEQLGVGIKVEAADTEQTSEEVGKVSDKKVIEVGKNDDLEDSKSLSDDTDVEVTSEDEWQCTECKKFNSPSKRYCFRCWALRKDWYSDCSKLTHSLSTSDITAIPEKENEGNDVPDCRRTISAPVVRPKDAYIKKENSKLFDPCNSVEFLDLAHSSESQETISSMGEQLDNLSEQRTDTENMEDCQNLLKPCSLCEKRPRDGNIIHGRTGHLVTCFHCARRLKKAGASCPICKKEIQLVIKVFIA
# Target sequence (Q00987 whole entry, looked up): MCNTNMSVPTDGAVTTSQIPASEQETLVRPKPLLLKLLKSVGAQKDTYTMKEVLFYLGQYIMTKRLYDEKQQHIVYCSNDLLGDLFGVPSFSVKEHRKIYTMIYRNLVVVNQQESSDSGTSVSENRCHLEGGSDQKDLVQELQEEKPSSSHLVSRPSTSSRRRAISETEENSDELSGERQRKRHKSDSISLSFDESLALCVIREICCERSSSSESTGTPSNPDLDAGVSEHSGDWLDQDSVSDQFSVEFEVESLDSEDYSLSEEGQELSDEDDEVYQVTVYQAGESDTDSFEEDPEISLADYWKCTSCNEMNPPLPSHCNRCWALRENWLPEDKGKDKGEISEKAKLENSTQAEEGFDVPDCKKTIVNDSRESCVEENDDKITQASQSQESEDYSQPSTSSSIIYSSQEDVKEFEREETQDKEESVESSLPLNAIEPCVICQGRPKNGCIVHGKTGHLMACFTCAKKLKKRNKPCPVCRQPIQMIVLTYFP
# Gli-Sufu antag: Gli-Sufu pathway antagonism; Sufu-KO-LIGHT fibroblasts, Gli luciferase reporter luminescence; inhibition, % at 5 µM; hit rate 0.74% among 340,000; AID 588413;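 active = inhibition above about 55%, limit read from the data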;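 note: 0% = DMSO-treated cells and 100% = wells with medium but no cells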
# Jurkat NFkB inh: inhibitors of the PMA/ionomycin-induced NF-kB reporter in Jurkat cells | PMA/ionomycin-induced NF-kB luciferase reporter, luminescence | hit rate 0.53% among 330,000 | inhibition, % at 4 µM; in the data active = inhibition above about 50%
# CSC inhib: cancer stem cell inhibition; cancer stem cell-like cells viability, luminescence; inhibition, % at 7.5 µM; hit rate 1.1% among 300,000; AID 2717; in the data active = inhibition above about 75%; inconclusive = no clear call, values can overlap the other calls; tested in HMLE shEcad cells
# Mdm2-MdmX conf: confirmation of human Mdm2/MdmX interaction inhibitors. shares compounds with Mdm2-MdmX inh. Mdm2-MdmX binding, luminescent assay. inhibition, % at 8 µM. hit rate 55% among 10,000. AID 489028; in the data active = inhibition above about 40%
# Full FLuc ctr: counter-screen for Mdm2/MdmX inhibitors: full-length luciferase; shares compounds with Mdm2-MdmX inh; SaOS-2 full-length luciferase counterscreen, luminescence; inhibition, % at 8 µM; hit rate 77% among 6,200;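 active = mean inhibition at 8 µM reaching about 37%, which flags the compound as non-specific, limit read from the data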;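 note: p53-null SaOS-2 cells with luciferase driven by a doxycycline-inducible promoter; compound on cells about two nights before reading with doxycycline added after day one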
# * marks the source's active call; other numbers are inactive results; u = inconclusive; x = no result given; + = active, no number. Sampled rows, rich in hits. Any-hit rate of the full collection: about 4.5%.
SMILES,697 NFkB inh,aSyn UTR inh,Mdm2-MdmX inh,Gli-Sufu antag,Jurkat NFkB inh,CSC inhib,Mdm2-MdmX conf,Full FLuc ctr
CCOC(=O)N1CCN(C(=O)CSC2=NS(=O)(=O)c3ccccc3N2)CC1,2,-2,16,-10,-7,10,x,x
Nc1nc(/C=C/c2cccnc2)nc(-c2ccccc2O)n1,19,-5,76*,10,8,21,73*,64*
O=C(Nc1nc(-c2ccccc2)cs1)C1CCCN(S(=O)(=O)c2ccccc2)C1 (stereo not drawn),-72,17,78*,-8,12,x,65*,79*
N#Cc1cc2c(nc1SCC(=O)N1CCOCC1)CCCCC2,-68,-65,81*,30,-47,x,86*,115*
Cc1nnc(N2CCCC(C(=O)NCc3ccccc3F)C2)c2nn(-c3ccccc3)c(C)c12 (stereo not drawn),-6,-17,68*,28,14,-31,30,x
COc1cc(CNCCc2c[nH]c3ccccc23)ccc1OCc1ccccc1F,-11,-24,90*,-5,-11,+,18,x
CCN1CCN(c2ccc(S(=O)(=O)N3CCCCC3)cc2NC(=O)c2ccc([N+](=O)[O-])o2)CC1,15,-32,53*,7,26,8,28,x
CCC(=O)c1ccc(OCC(=O)N2CCN(c3ncccn3)CC2)cc1,12,6,-9,1,3,x,x,x
COc1ccc(C(=Cc2cc(OC)c(OC)cc2[N+](=O)[O-])C(=O)O)cc1,x,x,x,-3,x,x,x,x
CCc1cc(Cn2nc(-c3ccccc3)cc2C(=O)NCc2ccccc2OC)on1,-12,5,9,0,32,10,x,x
CC(OC(=O)c1cc(Br)ccc1O)C(=O)Nc1ccc(S(=O)(=O)N2CCCC2)cc1 (stereo not drawn),-15,-9,63*,-5,-22,20,43*,73*
Cc1nc2c(c(C)nn2-c2ccccc2)c(C)c1CCC(=O)Nc1ccc(CN2CCCC2)cc1,4,-20,64*,-3,-6,19,35,53*
Cc1ccc(C)c(C2=NNC(=O)CC2)c1,4,3,-12,3,4,1,x,x
N#CCC(=O)Nc1ccc(C(=O)NNC(=S)NC2CCCCC2)cc1,0,x,34,7,-9,-21,x,x
CCC(C)C(NC(=O)c1ccccc1NC(=O)c1ccc(OC)cc1)C(=O)NCc1ccco1 (stereo not drawn),3,-3,-5,-1,2,-5,x,x
N#C/C(=N\Nc1cccc([N+](=O)[O-])c1)C(=O)c1ccc(Br)cc1,-11,49,97*,27,5,102*,89*,21
Cc1ccc(C(=O)O/N=C/c2ccc(N(C)C)cc2)cc1,3,-53,-11,-1,-9,-13,x,x
CCOc1ccc(CCNC(=O)c2cnc(C)cn2)cc1OCC,9,12,14,5,3,-9,x,x
COc1ccc(Nc2nc(-c3ccccc3)nc3ccccc23)cc1,1,5,34,12,5,73,x,x
Cc1oc2nc(SCC(=O)NC3CCCCC3)nc(N)c2c1C,0,14,1,-6,12,-11,x,x
O=[N+]([O-])c1cccc(SSc2cccc([N+](=O)[O-])c2)c1,x,x,x,6,x,x,x,x
CC(=O)Nc1ccc(Nc2cc(C)nc3c(-c4ccc(Cl)cc4)cnn23)cc1,-110,-3,81*,7,-106,x,87*,156*
CCOC(=O)Cn1c(S(=O)(=O)Cc2cccc(F)c2)nc(-c2ccccc2)c1-c1ccccc1,-104,50,81*,12,-46,29,56*,67*
Cc1ccc(N(CC(=O)NCc2ccco2)C(=O)CCC(=O)Nc2nccs2)cc1C,-3,15,0,29,10,x,x,x
CNC(=O)Cn1nc(C)c(S(=O)(=O)N2CCOCC2)c1C,19,x,27,-1,16,-12,x,x
SMILES,697 NFkB inh,aSyn UTR inh,Mdm2-MdmX inh,Gli-Sufu antag,Jurkat NFkB inh,CSC inhib,Mdm2-MdmX conf,Full FLuc ctr
O=C(Nc1ccc(Cl)c(Cl)c1)Nc1ccc(Br)cc1F,-3,-32,95*,-8,-4,92*,93*,35
COCCCN=C1NN=C(c2cc(C)n(Cc3ccccc3Cl)c2C)CS1,7,23,79*,37,-8,-6,76*,80*
COc1ccc(C)cc1NC(=O)CN1CCCC1c1ccc2c(c1)OCCCO2 (stereo not drawn),17,x,32,10,4,-8,x,x
CCC(C)NC(=O)c1nc2c(nnn2Cc2ccccc2Cl)c(=O)[nH]1 (stereo not drawn),5,29,0,3,-19,16,x,x
CCOC(=O)c1c(C)[nH]c(C(=O)Nc2cc(OCC)c(N3CCOCC3)cc2OCC)c1C,-8,x,38,16,-3,x,x,x
CCn1c(=O)c([N+](=O)[O-])c(Cl)c2ccccc21,0,-6,99*,2,-2,u,97*,55*
COc1ccc(-c2c(-c3cc(OC)cc(OC)c3)n(C)c3ccc(-c4cnc(N)nc4)cc23)cc1,9,x,4,1,2,x,x,x
CC(C)c1ccc(/C=N/Nc2cc(N3CCOCC3)nc(N3CCOCC3)n2)cc1,-46,x,13,9,-17,28,x,x
COc1cccc(C(C(=O)NC(C)(C)C)N(CC(C)C)C(=O)CCC(=O)Nc2cc(C)on2)c1OC (stereo not drawn),6,-3,-2,6,-16,-6,x,x
COc1cccc(CC2(CO)CCCN(Cc3[nH]c4ccc(C)cc4c3C)C2)c1 (stereo not drawn),10,15,63*,7,-2,53,20,x
Cc1ccc(S(=O)(=O)c2c(N)n(CCCN(C)C)c3nc4ccccc4nc23)cc1,7,-12,54*,-5,6,x,11,x
CC(C)=CCC/C(C)=C/CNC(=O)CC1C[C@H](C(=O)N2CCOCC2)[C@@]2(C)c3[nH]c4ccccc4c3CCN2C1=O (stereo partly drawn),0,x,33,29,22,20,x,x
CC(Oc1ccc(Br)cc1)C(=O)Nc1ccc(S(=O)(=O)N(C)C2CCN(C)CC2)cc1 (stereo not drawn),-37,5,59*,41,24,29,39,76*
CCCCCCc1cc2cc(C(=O)Nc3ccccc3OC)c(=O)oc2cc1O,13,14,95*,12,2,19,9,x
Cc1cc(NC(=O)CN2CCN(c3ccc(O)cc3)CC2)no1,-1,-12,5,12,-8,28,x,x
O=C(N/N=C/c1ccc([N+](=O)[O-])o1)c1cn2ccc3ccccc3c2n1,4,-38,82*,-6,-6,1,9,x
C/C=C/c1cc(CN2CCN(c3ccccc3)CC2)c(O)c(OC)c1,-103,51,82*,23,-32,22,45*,83*
Cc1cc(N2CCN(C)CC2)ccc1NC(=O)c1cccc(S(=O)(=O)N2CCc3ccccc3C2)c1,-22,43,96*,9,-6,54,36,73*
